Legend:
Assay in all cases: DAPPL (digital affinity profiling via proximity ligation, sequencing); 10 mM Tris-HCl pH 7.5, 50 mM NaCl, 1 mM DTT, 4% glycerol, room temperature, 30 min; GST-TFs on glutathione beads, 16-mer random dsDNA library, 0.1% formaldehyde crosslink after washing; high values mean tight binding
Conditions in all cases: protein: recombinant; tags: N-terminal GST; dsDNA, one strand shown
ETV5 = ETV5 (Homo sapiens, UniProt P41161 1-510)
Summary of the method: (§1)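 Beads coated with glutathione captured GST-fused human transcription factors that had been expressed in yeast, and the factors were then given DNA barcodes and pooled with a tag-only sample. The pools were incubated with 200 nmole of a random double-stranded 16-mer DNA library in Tris/NaCl/DTT/glycerol buffer for 30 min at room temperature, washed, crosslinked with 0.1% formaldehyde and proximity-ligated with BsaI/T4 ligase at 37 °C for 1 h. PCR amplification and Illumina NextSeq500 sequencing came last. Binding signal is each hexamer's read frequency for a factor divided by its frequency for the tag-only sample.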

SPIC = target: T1, SPIC (Homo sapiens, UniProt Q8N5J4 1-248)
T1 sequence: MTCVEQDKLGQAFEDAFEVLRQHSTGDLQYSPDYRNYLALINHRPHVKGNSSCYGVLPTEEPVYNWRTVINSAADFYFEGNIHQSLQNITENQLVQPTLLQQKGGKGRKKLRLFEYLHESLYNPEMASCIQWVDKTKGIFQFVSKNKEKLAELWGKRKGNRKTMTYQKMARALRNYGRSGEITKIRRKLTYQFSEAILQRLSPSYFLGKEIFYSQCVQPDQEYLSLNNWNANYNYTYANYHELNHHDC
Summary of the method: as §1

ELK4 = target: T2, ELK4 (Homo sapiens, UniProt P28324-2 1-405)
T2 sequence: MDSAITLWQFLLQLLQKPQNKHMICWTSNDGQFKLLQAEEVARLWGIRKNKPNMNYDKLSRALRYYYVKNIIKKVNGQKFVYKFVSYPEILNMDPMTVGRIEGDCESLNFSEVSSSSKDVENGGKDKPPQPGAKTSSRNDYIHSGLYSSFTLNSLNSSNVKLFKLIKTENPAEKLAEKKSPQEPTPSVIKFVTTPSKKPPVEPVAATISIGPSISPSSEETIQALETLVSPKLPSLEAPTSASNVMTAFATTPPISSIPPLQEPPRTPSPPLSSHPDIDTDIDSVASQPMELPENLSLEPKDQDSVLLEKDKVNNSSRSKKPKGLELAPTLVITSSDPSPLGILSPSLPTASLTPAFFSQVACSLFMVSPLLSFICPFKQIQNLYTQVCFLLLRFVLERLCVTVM
Summary of the method: as §1

ELF3 = target: T3, ELF3 (Homo sapiens, UniProt P78545 1-371)
T3 sequence: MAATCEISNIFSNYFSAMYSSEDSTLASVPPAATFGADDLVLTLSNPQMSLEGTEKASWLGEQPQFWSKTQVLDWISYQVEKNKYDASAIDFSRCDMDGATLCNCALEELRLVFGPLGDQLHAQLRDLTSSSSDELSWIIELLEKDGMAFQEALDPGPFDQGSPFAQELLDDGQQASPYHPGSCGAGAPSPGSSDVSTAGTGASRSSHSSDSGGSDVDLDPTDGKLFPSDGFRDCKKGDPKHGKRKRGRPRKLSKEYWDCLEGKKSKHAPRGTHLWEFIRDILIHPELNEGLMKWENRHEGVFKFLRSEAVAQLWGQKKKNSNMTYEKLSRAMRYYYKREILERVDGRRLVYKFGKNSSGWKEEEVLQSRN
Summary of the method: as §1

ETV7 = target: T4, ETV7 (Homo sapiens, UniProt Q9Y603 1-341)
T4 sequence: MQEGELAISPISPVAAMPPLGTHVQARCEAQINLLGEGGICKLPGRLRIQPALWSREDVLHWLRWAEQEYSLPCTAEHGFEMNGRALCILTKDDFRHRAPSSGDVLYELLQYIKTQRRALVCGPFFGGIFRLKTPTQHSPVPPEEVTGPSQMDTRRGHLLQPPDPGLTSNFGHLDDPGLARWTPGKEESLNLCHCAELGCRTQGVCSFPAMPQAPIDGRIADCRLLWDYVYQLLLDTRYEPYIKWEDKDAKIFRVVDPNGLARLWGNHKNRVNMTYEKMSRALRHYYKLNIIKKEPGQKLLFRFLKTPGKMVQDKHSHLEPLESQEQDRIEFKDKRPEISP
Summary of the method: as §1

ETV3 = target: T5, ETV3 (Homo sapiens, UniProt P41162-2 1-143)
T5 sequence: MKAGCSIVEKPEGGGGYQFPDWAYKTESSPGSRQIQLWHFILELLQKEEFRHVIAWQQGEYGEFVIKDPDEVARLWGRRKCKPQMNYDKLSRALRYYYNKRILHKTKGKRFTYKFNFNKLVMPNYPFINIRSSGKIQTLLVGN
Summary of the method: as §1

ETV6 = ETV6 (Homo sapiens, UniProt P41212 1-452)
Summary of the method: as §1

GABPA = target: T6, GABPA (Homo sapiens, UniProt Q06546 1-454)
T6 sequence: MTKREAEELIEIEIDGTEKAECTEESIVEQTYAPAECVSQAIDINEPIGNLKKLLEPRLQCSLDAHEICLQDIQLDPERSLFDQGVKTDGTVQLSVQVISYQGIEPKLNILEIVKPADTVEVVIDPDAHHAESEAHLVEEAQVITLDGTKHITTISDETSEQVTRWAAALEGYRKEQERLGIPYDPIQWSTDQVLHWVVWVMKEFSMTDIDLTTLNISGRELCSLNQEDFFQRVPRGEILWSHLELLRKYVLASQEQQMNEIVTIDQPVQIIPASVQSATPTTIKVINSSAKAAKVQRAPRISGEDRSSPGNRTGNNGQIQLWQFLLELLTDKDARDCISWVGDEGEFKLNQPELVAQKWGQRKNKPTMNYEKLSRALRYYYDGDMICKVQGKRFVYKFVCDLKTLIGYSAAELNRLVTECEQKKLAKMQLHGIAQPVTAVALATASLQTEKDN
Summary of the method: as §1

ELF1 = ELF1 (Homo sapiens, UniProt P32519 1-619)
Summary of the method: as §1

SPIB = SPIB (Homo sapiens, UniProt Q01892 1-262)
Summary of the method: as §1

ELK3 = target: T7, ELK3 (Homo sapiens, UniProt P41970 1-407)
T7 sequence: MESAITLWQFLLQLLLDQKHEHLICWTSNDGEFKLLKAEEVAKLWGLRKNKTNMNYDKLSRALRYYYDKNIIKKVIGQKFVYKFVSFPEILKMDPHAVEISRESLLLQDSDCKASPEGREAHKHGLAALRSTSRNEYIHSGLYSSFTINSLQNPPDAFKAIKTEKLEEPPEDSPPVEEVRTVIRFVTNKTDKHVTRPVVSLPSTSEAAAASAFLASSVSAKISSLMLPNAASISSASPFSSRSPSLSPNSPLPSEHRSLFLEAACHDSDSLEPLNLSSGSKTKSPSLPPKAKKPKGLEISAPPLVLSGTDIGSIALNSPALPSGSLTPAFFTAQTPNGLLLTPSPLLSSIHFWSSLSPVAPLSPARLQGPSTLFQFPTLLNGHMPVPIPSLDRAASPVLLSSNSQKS
Summary of the method: as §1

ETV3L = target: T8, ETV3L (Homo sapiens, UniProt Q6ZN32 1-361)
T8 sequence: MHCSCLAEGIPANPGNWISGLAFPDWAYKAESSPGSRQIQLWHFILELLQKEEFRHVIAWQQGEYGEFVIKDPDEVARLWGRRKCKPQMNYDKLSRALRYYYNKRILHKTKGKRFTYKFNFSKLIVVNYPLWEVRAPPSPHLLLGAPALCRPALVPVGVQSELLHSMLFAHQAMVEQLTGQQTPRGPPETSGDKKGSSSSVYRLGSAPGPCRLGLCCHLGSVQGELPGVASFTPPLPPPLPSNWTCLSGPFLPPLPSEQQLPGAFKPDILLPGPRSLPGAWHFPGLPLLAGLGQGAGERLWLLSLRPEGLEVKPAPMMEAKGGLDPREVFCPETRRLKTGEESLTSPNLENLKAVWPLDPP
Summary of the method: as §1

Sequence of ETV5 (P41161 whole entry, the tested form may be a part): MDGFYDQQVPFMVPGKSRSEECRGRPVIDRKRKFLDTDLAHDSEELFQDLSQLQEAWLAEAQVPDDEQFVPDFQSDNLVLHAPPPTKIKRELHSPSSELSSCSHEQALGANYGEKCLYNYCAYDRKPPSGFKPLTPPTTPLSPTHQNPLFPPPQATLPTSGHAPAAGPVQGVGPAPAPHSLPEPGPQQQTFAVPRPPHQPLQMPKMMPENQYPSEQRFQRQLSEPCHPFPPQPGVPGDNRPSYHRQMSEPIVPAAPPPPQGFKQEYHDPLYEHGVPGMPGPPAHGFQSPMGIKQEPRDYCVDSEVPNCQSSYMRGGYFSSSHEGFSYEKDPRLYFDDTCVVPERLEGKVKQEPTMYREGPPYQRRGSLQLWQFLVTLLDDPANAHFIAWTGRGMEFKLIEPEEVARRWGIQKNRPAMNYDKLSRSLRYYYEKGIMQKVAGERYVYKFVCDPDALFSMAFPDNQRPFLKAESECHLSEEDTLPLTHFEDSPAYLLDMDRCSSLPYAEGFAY
Sequence of ELF1 (P32519 whole entry): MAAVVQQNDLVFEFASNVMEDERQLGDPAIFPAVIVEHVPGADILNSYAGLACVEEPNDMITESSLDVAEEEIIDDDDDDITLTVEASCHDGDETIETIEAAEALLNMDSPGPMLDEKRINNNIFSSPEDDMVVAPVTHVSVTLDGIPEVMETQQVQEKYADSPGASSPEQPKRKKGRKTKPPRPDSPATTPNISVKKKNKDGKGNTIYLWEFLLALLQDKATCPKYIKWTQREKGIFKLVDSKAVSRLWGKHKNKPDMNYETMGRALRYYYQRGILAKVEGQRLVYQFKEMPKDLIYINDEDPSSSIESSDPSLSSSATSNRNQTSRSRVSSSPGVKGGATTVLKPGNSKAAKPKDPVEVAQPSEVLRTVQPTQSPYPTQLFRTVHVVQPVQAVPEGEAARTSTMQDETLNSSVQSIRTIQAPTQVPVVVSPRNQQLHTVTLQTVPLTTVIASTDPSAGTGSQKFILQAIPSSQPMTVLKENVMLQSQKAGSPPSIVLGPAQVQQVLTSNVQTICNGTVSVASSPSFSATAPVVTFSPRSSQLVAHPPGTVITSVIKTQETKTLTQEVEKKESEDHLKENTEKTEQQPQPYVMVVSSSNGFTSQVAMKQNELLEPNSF
Sequence of ETV6 (P41212 whole entry): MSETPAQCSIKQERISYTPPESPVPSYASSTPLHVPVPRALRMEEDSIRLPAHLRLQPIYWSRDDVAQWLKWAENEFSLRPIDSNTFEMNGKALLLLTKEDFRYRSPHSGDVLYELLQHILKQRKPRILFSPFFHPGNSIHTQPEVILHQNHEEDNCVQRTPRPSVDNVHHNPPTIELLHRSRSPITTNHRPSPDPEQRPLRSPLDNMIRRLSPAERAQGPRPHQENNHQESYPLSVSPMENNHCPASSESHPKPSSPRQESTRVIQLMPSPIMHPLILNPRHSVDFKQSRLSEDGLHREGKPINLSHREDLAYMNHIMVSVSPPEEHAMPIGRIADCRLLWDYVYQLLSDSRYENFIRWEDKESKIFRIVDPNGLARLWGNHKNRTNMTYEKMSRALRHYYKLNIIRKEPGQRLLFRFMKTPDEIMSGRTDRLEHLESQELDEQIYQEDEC
Sequence of SPIB (Q01892 whole entry): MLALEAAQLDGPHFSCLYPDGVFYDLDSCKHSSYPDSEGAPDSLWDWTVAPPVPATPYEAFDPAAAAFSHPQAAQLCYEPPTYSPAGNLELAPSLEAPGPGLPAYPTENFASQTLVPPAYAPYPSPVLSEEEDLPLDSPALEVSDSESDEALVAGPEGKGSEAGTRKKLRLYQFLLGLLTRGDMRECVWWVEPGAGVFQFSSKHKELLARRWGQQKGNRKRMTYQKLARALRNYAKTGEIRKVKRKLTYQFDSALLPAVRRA

Row | Sequence | binding signal (ETV5) | binding signal (SPIC) | binding signal (ELK4) | binding signal (ELF3) | binding signal (ETV7) | binding signal (ETV3) | binding signal (ETV6) | binding signal (GABPA) | binding signal (ELF1) | binding signal (SPIB) | binding signal (ELK3) | binding signal (ETV3L)
1 | AAACAG | 1.07 fold enrichment (6-mer frequency, TF over GST control) | 1.12 fold enrichment (6-mer frequency, TF over GST control) | 1.04 fold enrichment (6-mer frequency, TF over GST control) | 1.01 fold enrichment (6-mer frequency, TF over GST control) | 1.04 fold enrichment (6-mer frequency, TF over GST control) | 1.01 fold enrichment (6-mer frequency, TF over GST control) | 1.03 fold enrichment (6-mer frequency, TF over GST control) |  |  |  |  | 
2 | TGGTCG | 1.06 fold enrichment (6-mer frequency, TF over GST control) | 1.13 fold enrichment (6-mer frequency, TF over GST control) |  |  |  | 1 fold enrichment (6-mer frequency, TF over GST control) |  | 1.08 fold enrichment (6-mer frequency, TF over GST control) | 1.02 fold enrichment (6-mer frequency, TF over GST control) | 1 fold enrichment (6-mer frequency, TF over GST control) | 1.11 fold enrichment (6-mer frequency, TF over GST control) | 1 fold enrichment (6-mer frequency, TF over GST control)

From publication PMC7862700, “An all-to-all approach to the identification of sequence-specific readers for epigenetic DNA modifications on cytosine”
